{"source": "PubChem BioAssay AID1497", "about": "(Sanford-Burnham Center for Chemical Genomics, 2009)", "note": "About 500 (0.54%) of roughly 93,000 compounds were called active. The sample holds actives, similar compounds and a random draw of the others, so the mix is not that of the screen. A number with no mark means an inactive call.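 Rule for the calls: active = primary inhibition of 50% or more at 10 µM, then 40% or more on retest; inactive = the rest.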"}
{"target": "Integrin beta-2 (Homo sapiens) + Integrin alpha-M (Homo sapiens) (UniProt P05107+P11215)", "sequence (P05107 whole entry, looked up, other chains not shown)": "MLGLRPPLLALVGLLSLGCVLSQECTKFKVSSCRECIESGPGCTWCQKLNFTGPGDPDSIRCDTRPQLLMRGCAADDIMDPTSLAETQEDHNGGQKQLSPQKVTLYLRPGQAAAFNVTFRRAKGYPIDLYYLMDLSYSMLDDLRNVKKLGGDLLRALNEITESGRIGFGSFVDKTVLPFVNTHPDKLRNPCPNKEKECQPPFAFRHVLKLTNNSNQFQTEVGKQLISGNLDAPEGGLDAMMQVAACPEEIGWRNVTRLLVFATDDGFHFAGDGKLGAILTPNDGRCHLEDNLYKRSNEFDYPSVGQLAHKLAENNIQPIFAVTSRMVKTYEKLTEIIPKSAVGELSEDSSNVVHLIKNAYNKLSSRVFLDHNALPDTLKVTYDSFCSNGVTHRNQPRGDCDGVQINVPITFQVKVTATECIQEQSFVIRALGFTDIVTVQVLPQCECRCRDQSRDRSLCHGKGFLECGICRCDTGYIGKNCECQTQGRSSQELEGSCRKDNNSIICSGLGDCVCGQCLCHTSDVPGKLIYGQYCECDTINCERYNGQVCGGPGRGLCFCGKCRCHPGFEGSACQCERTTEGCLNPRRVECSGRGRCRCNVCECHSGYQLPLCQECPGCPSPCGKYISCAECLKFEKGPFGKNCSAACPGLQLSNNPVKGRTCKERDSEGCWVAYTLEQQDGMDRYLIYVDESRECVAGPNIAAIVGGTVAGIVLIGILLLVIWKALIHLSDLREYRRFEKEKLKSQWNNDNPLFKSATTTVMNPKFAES", "experiment": "antagonists of integrin CD11b/CD18-fibrinogen binding – K562 cells, luminescence, primary screen (AID 1497)", "details": "K562 CD11b/CD18 adhesion to fibrinogen, ATPlite luminescence; at 10 µM; hits give high values; Mn2+ added to activate the integrin"}
{"smiles": "CC(=C/c1ccccc1)/C=N/NC(=O)c1cc(C)oc1C", "inhibition": "4.2%"}
{"smiles": "COC(=O)c1c(C)oc2ccc(N(C(=O)Oc3ccccc3)S(=O)(=O)c3ccccc3)cc12", "inhibition": "2.5%"}
{"smiles": "N/C(=N\\OC(=O)Nc1ccc(Cl)c(Cl)c1)c1ncc(C(F)(F)F)cc1Cl", "inhibition": "-4.4%"}
{"smiles": "Fc1ccc2[nH]c3c(N4CCSCC4)ncnc3c2c1", "inhibition": "81.7% (active)"}
{"smiles": "O=c1oc2cc(O)ccc2cc1-c1ccc(F)cc1", "inhibition": "-2.5%"}
{"smiles": "COc1ccc(Cl)cc1NC(=O)CNc1ccccc1F", "inhibition": "0.4%"}
{"smiles": "CCOC(=O)c1cnc2ccc(F)cc2c1Nc1ccc2c(c1)OCCO2", "inhibition": "2.6%"}
{"smiles": "COc1ccccc1CN(C)C(=O)C1(c2ccc(Cl)cc2)CC1", "inhibition": "11.8%"}
{"smiles": "Cc1nc2ccccc2cc1O", "inhibition": "20.1%"}
{"smiles": "O=C(CSc1nc2ccccc2c(=O)n1CCCO)N1CCc2ccccc21", "inhibition": "21.1%"}
{"smiles": "CCCOc1cc(C)c(S(=O)(=O)n2nnc3ccccc32)cc1C", "inhibition": "2.3%"}
{"smiles": "Cc1nc2ccccc2cc1OCc1ccc(F)cc1", "inhibition": "98.8% (active)"}
{"smiles": "CCOc1cccc(C(=O)Nc2cccnc2)c1", "inhibition": "-2.2%"}
{"smiles": "Cc1sc2ncnc(Sc3nc4ccccc4s3)c2c1C", "inhibition": "-5.9%"}
{"smiles": "CCCOC(=O)c1c(NC(=O)c2cnn3c2NC(c2ccccc2)CC3C(F)(F)F)sc2c1CCCC2", "note": "(stereo unspecified)", "inhibition": "-9.3%"}
{"smiles": "C/C(=N\\NS(=O)(=O)c1ccc(Cl)cc1)c1ccc(NC(=O)c2ccco2)cc1", "inhibition": "-3.6%"}
{"smiles": "Cc1cc2oc(=O)cc(CN3CCN(S(=O)(=O)c4cccs4)CC3)c2cc1C(C)C", "inhibition": "22.2%"}
{"smiles": "Cc1cccc(CC(=O)N2CCN=C2SCc2ccc([N+](=O)[O-])cc2)c1", "inhibition": "-1.1%"}
{"smiles": "COCCn1c(=NC(=O)c2ccccc2[N+](=O)[O-])sc2cc(S(C)(=O)=O)ccc21", "inhibition": "25.4%"}
{"smiles": "N#CCOc1ccc(C2=NO[C@@H]3[C@@H]4C[C@@H]([C@H]5C(=O)N(c6ccc7c(c6)OCO7)C(=O)[C@@H]45)[C@H]23)cc1", "inhibition": "-2%"}
{"smiles": "CCc1ccc2oc(-c3ccc(N)cc3)nc2c1", "inhibition": "62.3% (active)"}
{"smiles": "COc1ccc([N+](=O)[O-])cc1NC(=O)C(C)OC(=O)C1c2ccccc2Oc2ccccc21", "note": "(stereo unspecified)", "inhibition": "26.5%"}
{"smiles": "COC(=O)c1ccc(NC(=O)c2ccccc2NS(=O)(=O)c2ccccc2)cc1", "inhibition": "102% (active)"}
{"smiles": "Cc1nc(C)c(-c2csc(NCCc3ccccc3)n2)s1", "inhibition": "89.8% (active)"}
{"smiles": "Cc1nn(CCOc2ccccc2)c(=O)n1-c1ccccc1F", "inhibition": "-0.4%"}
{"smiles": "Cc1ccccc1NC(=O)CSC1=NCCN1", "inhibition": "-19.9%"}
{"smiles": "CCCc1ccc(-c2c(C)sc(NC(=O)c3ccnn3C)c2C#N)cc1", "inhibition": "62.4% (active)"}
{"smiles": "COc1ccccc1N=Cc1c(O)c2ccccc2oc1=O", "inhibition": "6%"}
{"smiles": "Cc1ccc(NC(=S)NC(=O)/C=C/c2ccc(Cl)cc2)cc1", "inhibition": "7.2%"}
{"smiles": "COc1ccc(NS(=O)(=O)c2ccc(NC(=S)NC(=O)/C=C/c3ccc(C)cc3)cc2)nn1", "inhibition": "-15%"}
{"smiles": "CCCCCC(=O)Nc1ccc2oc(-c3ccncc3)nc2c1", "inhibition": "-1.9%"}
{"smiles": "O=C(Nc1cccc(F)c1)c1coc(=O)c(Br)c1", "inhibition": "-10.2%"}
{"smiles": "CCN(c1ccc(NC(=O)COC(=O)CCc2nc3ccccc3n2-c2ccccc2)cc1)C(C)C", "inhibition": "15.2%"}
{"smiles": "CCOc1ccc(/C=N/OCC(=O)NCc2cccs2)cc1", "inhibition": "9%"}
{"smiles": "CC(=O)N1CCN(CC(=O)Nc2ccc(SC(F)F)cc2)CC1", "inhibition": "-3.7%"}
{"smiles": "CCCn1c(SCC(=O)Nc2ccc(C)c(S(=O)(=O)N3CCOCC3)c2)n[nH]c1=O", "inhibition": "-10.9%"}
{"smiles": "CCCN(CC1COc2ccccc2O1)C(=S)Nc1ccc(C)cc1", "note": "(stereo unspecified)", "inhibition": "9.6%"}
{"smiles": "CCN(C(=O)COC(=O)c1c(NC(C)=O)sc(C)c1C)C1CCS(=O)(=O)C1", "note": "(stereo unspecified)", "inhibition": "25.9%"}
{"smiles": "CCc1c(C)sc(NC(=O)/C=C/c2ccc3c(c2)OCO3)c1C(=O)OC", "inhibition": "-6.4%"}
{"smiles": "COc1cc2c3c(c1)/C(=C1/SC(=S)NC1=O)C(=O)N3C(C)(C)C=C2C", "inhibition": "92.6%"}
{"smiles": "Cc1ccc(-c2nn(-c3ccccc3)cc2C(=O)Nc2cccc(S(=O)(=O)N3CCOCC3)c2)cc1", "inhibition": "-5.6%"}
{"smiles": "CCOC(=O)CSC1=C(C#N)C(c2ccco2)C(C(=O)OCc2ccccc2)=C(C)N1", "note": "(stereo unspecified)", "inhibition": "34.5%"}
{"smiles": "Cc1ccc(C)c(NC(=O)C(OC(=O)c2ccc(C)s2)c2ccccc2)c1", "note": "(stereo unspecified)", "inhibition": "16.7%"}
{"smiles": "Cc1ccc(-c2nc(C)sc2CC(=O)OCC(=O)Nc2c(F)cccc2F)cc1", "inhibition": "16.1%"}
{"smiles": "Cc1cc([N+](=O)[O-])ccc1NC(=O)C1CCCO1", "note": "(stereo unspecified)", "inhibition": "24.2%"}
{"smiles": "Cc1nc2c(-c3ccccc3)c(C)[nH]n2c(=O)c1Cl", "inhibition": "-1.6%"}
{"smiles": "O=C(OCc1ccc(Br)cc1)c1cccc(-c2nnc(-c3ccccc3)o2)c1", "inhibition": "6.5%"}
{"smiles": "C/C(=N/NC(=O)C1COc2ccccc2O1)c1ccco1", "note": "(stereo unspecified)", "inhibition": "4.4%"}
{"smiles": "CC(Sc1nc2cc(Cl)ccc2s1)C(=O)Nc1ccc2c(c1)OCO2", "note": "(stereo unspecified)", "inhibition": "82.9%"}
{"smiles": "O=C(CCCCCNC(=O)c1ccccc1)N/N=C/c1ccccc1", "inhibition": "9.3%"}
{"smiles": "N#Cc1c(NC(=O)c2ccc(N3CCOCC3)c([N+](=O)[O-])c2)sc2c1CCCC2", "inhibition": "2.3%"}
{"smiles": "COc1cccc(N(C(=O)C2COc3ccccc3O2)C(C(=O)NC2CCCCC2)c2ccc(O)cc2)c1", "note": "(stereo unspecified)", "inhibition": "-5%"}
{"smiles": "Cc1csc(=Nc2ccccc2)n1CCO", "inhibition": "-4.3%"}
{"smiles": "O=S(=O)(Nc1ccc(Oc2ncccn2)c(Cl)c1)c1ccc(F)cc1", "inhibition": "-21.1%"}
{"smiles": "O=C(NNC(=S)Nc1ccc(Br)cc1Cl)c1ccco1", "inhibition": "89.9% (active)"}
{"smiles": "C/C(=C/C(=O)N1CCN(C)CC1)C(=O)O", "inhibition": "-9.1%"}
{"smiles": "CC(=O)N1C(C)c2ccccc2C(C)(C)CC12CCCCC2", "note": "(stereo unspecified)", "inhibition": "-35.8%"}
{"smiles": "COc1ccc(Cl)cc1NC(=O)[C@@H]1CCCN1C(=O)c1cccs1", "inhibition": "-14.3%"}
{"smiles": "Cc1ccc(S(=O)(=O)NCc2csc(C)n2)c(C)c1", "inhibition": "-9%"}
{"smiles": "O=C(CSc1ccc2nnc(-c3ccccc3)n2n1)N1CCCc2ccccc21", "inhibition": "29.7%"}
{"smiles": "CCc1nc(C)cn1S(=O)(=O)c1cc(OC)c(C)cc1C", "inhibition": "51.2% (active)"}
{"smiles": "CCOC(=O)/C(C#N)=C/c1ccc(N2CCN(Cc3ccccc3)CC2)cc1", "inhibition": "82.1%"}
{"smiles": "Cc1nn(-c2ccccc2)c(Cl)c1/C=C/C(=O)c1ccc(O)cc1", "inhibition": "25.9%"}
{"smiles": "COC(=O)Cc1ccc(NC(=S)NCc2ccccc2)cc1", "inhibition": "0.4%"}
{"smiles": "CC(C)CNC(=O)COC(=O)c1ccccc1OCC(=O)Nc1ccc(Br)cc1", "inhibition": "7.6%"}
{"smiles": "N#C/C=C\\Oc1ccc(Cl)cc1N", "inhibition": "51.7% (active)"}
{"smiles": "CN(C)S(=O)(=O)c1cccc(NC(=S)N/N=C/C(=O)c2ccccc2)c1", "inhibition": "14%"}
{"smiles": "CCC(=O)NC(Nc1nc2ccc(C)cc2s1)(C(=O)OC)C(F)(F)F", "note": "(stereo unspecified)", "inhibition": "-4.9%"}
{"smiles": "CN(C(=O)c1c(Cl)cnn1C)C12CC3CC(CC(C3)C1)C2", "inhibition": "-23%"}
{"smiles": "COc1ccc(CCNC(=O)CSc2nc(-c3ccc(OC)c(OC)c3)ccc2C#N)cc1", "inhibition": "18.5%"}
{"smiles": "Cc1cccc(NC(=O)c2ccccc2NC(=O)C(C)(C)C)n1", "inhibition": "-2%"}
{"smiles": "C=CCNC(=S)NNC(=O)COc1c(Cl)cc(Cl)cc1Cl", "inhibition": "-6.9%"}
{"smiles": "Cn1c(CN2CCOCC2)nc2cc(NC(=O)c3ccc(Cl)cc3)ccc21", "inhibition": "87.2% (active)"}
{"smiles": "CCOC(=O)c1c(NC(=O)C2CCN(S(=O)(=O)c3ccc(Cl)cc3)CC2)sc2c1CCCC2", "inhibition": "-25.4%"}
{"smiles": "O=C(Cn1cnc2ccccc21)N/N=C/c1ccco1", "inhibition": "10.1%"}
{"smiles": "Cc1cccc(-n2c(C)cc(/C=N\\NC(=O)c3cccs3)c2C)c1", "inhibition": "37.3%"}
{"smiles": "COc1ccc(CCNc2cc(C)nc3c(-c4ccc(Cl)cc4)c(C)nn23)cc1OC", "inhibition": "2.7%"}
{"smiles": "Cc1cc(C)c(NC(=O)c2oc3ccccc3c2COc2ccccc2)c(C)c1", "inhibition": "-5.4%"}
{"smiles": "CN(Cc1cccs1)C(=O)Cc1c[nH]c2ccccc12", "inhibition": "-17.9%"}
{"smiles": "COc1ccc(C(=O)Nc2ccc(CN3CCOCC3)cc2)cc1", "inhibition": "-3.3%"}
{"smiles": "Cc1ccc(S(=O)(=O)Nc2ccc3ncccc3c2)cc1", "inhibition": "75.1% (active)"}
{"smiles": "CC(C)(C)OC(=O)N/N=C/c1ccc(C(=O)O)cc1", "inhibition": "-1.8%"}
{"smiles": "OC(COCC1COc2ccccc2O1)CN1CCN(c2ccc(F)cc2)CC1", "note": "(stereo unspecified)", "inhibition": "-1.1%"}
{"smiles": "Cc1c(Cl)cccc1NC(=O)CC1SC(=NCC2CCCO2)NC1=O", "note": "(stereo unspecified)", "inhibition": "12.8%"}
{"smiles": "O=C(NC(Nc1nc2ccc([N+](=O)[O-])cc2s1)(C(F)(F)F)C(F)(F)F)c1ccccc1", "inhibition": "93.8% (active)"}
{"smiles": "Cc1cc(N2CCN(Cc3ccc4c(c3)OCO4)CC2)n2ncnc2n1", "inhibition": "-10.2%"}
{"smiles": "COc1ccc(C(CC(=O)Nc2ccc(C)cc2)NC(=O)C(F)(F)F)cc1", "note": "(stereo unspecified)", "inhibition": "-24.1%"}
{"smiles": "CCCC/C(C)=N/NC(=O)NC1CCCCC1", "inhibition": "5.3%"}
{"smiles": "Cc1ccc(NC(=O)CC2C(=O)N(Cc3ccccc3)C(=S)N2NC(=O)c2cccc(F)c2)c(C)c1", "note": "(stereo unspecified)", "inhibition": "1.5%"}
{"smiles": "CC(C)N1C(=O)N(c2ccccc2)C(C)(O)CC1(C)C", "note": "(stereo unspecified)", "inhibition": "-10.1%"}
{"smiles": "Cc1ccc2nc(SCc3cn4c(C)cc(C)nc4n3)[nH]c2c1", "inhibition": "-5.6%"}
{"smiles": "CCc1c(C)sc(NC(=O)c2ccc(Br)o2)c1C(=O)OC", "inhibition": "6.5%"}
{"smiles": "COC(=O)N/N=C/c1ccc(-c2ccc(Cl)c(Cl)c2)o1", "inhibition": "9.8%"}
{"smiles": "Cc1nc(NC(=O)c2cccc(Cl)c2)sc1-c1csc(Nc2cccc(Cl)c2)n1", "inhibition": "-4%"}
{"smiles": "CCCCc1ccc(NC(=S)N2CCCC(CO)C2)cc1", "note": "(stereo unspecified)", "inhibition": "-5.8%"}
{"smiles": "CCOC(=O)c1cc(NC(=O)c2cccnc2)cc(C(=O)OCC)c1", "inhibition": "-52.6%"}
